Results published in PubChem BioAssay (NCATS).
Inconclusive results are not listed. Activity calls are given as the source filed them. Calls follow the shape of the dose curve; as a rule, active = well fitted curve in the direction sought with a large enough effect; inconclusive = small, poorly fitted or top-dose-only effect, or another doubt; inactive = no such curve, though single readings can be large; an effect the other way counts as inactive or inconclusive. Where a SMILES comes first, the peptide text is derived from it.

Key:
NIH3T3 = experiment: qHTS assay to identify novel small-molecules to repurpose for Merkel cell carcinoma treatment (AID 1296009); conditions: MCC and control cell lines, CellTiter-Glo viability, 72 h; at 44.8 µM (top of the series) unless noted; also: nearly all actives have a fitted effect of over 60% in size
How it was run: (§1)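 Luminescence from CellTiter-Glo, read 10 min after addition at room temperature, reported viability following a 72 hr, 37 degree celsius treatment with NPC or MIPE compounds in titration; values normalized to plate controls.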

C33A = experiment: Primary qHTS to identify gynecologic anti-cancer compounds using libraries of approved drugs and bioactive compounds (AID 1345084); conditions: Gynecologic cancer cell panel viability, ATPlite luminescence, 48 h; series mostly up to 57.5 µM; also: % is scaled to controls: 0 for no effect and ±100 for the full control effect; nearly all actives have a fitted effect of over 55% in size
How it was run: (§2)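 Five-concentration response, 48 h; readout is ATP-driven luciferase luminescence.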

CAOV3 = experiment: as above; conditions: Gynecologic cancer cell panel viability, ATPlite luminescence, 48 h; series mostly up to 57.5 µM
How it was run: as §2

CASKI = experiment: as above; conditions: Gynecologic cancer cell panel viability, ATPlite luminescence, 48 h; series mostly up to 57.5 µM
How it was run: as §2

Es-2 = experiment: as above; conditions: Gynecologic cancer cell panel viability, ATPlite luminescence, 48 h; series mostly up to 57.5 µM
How it was run: as §2

HeLa = experiment: as above; conditions: Gynecologic cancer cell panel viability, ATPlite luminescence, 48 h; series mostly up to 57.5 µM
How it was run: as §2

Hek293T [1] = experiment: as above; conditions: Gynecologic cancer cell panel viability, ATPlite luminescence, 48 h, control line for the selectivity index; series mostly up to 57.5 µM
How it was run: as §2

JEG-3 = experiment: as above; conditions: Gynecologic cancer cell panel viability, ATPlite luminescence, 48 h; series mostly up to 57.5 µM
How it was run: as §2

OV90 = experiment: as above; conditions: Gynecologic cancer cell panel viability, ATPlite luminescence, 48 h; series mostly up to 57.5 µM
How it was run: as §2

PA-1 = experiment: as above; conditions: Gynecologic cancer cell panel viability, ATPlite luminescence, 48 h; series mostly up to 57.5 µM
How it was run: as §2

SKOV3 = experiment: as above; conditions: Gynecologic cancer cell panel viability, ATPlite luminescence, 48 h; series mostly up to 57.5 µM
How it was run: as §2

Tov-21-G = experiment: as above; conditions: Gynecologic cancer cell panel viability, ATPlite luminescence, 48 h; series mostly up to 57.5 µM
How it was run: as §2

Tov112D = experiment: as above; conditions: Gynecologic cancer cell panel viability, ATPlite luminescence, 48 h; series mostly up to 57.5 µM
How it was run: as §2

HEK293T [2] = experiment: qHTS assay to identify novel small-molecules to repurpose for Merkel cell carcinoma treatment (AID 1296009); conditions: MCC and control cell lines, CellTiter-Glo viability, 72 h; at 44.8 µM (top of the series) unless noted; also: nearly all actives have a fitted effect of over 60% in size
How it was run: as §1

CC12CC(c3ccoc3)OC(=O)C1CCC1(C)C2CCC(O)C1(C)O (stereo not given)
inactive: outcome (NIH3T3) | Potency (C33A) | Potency (CAOV3) | outcome (CASKI) | Potency (Es-2) | Potency (HeLa) | Potency (Hek293T [1]) | Potency (JEG-3) | Potency (OV90) | Potency (PA-1) | Potency (SKOV3) | Potency (Tov-21-G) | Potency (Tov112D)

O=C(O)CC1CCC(c2ccc(NC(=O)c3nnc(Nc4ccc(F)c(F)c4)o3)cc2)CC1 (stereo not given)
inactive: outcome (NIH3T3) | Potency (C33A) | Potency (CAOV3) | outcome (CASKI) | Potency (Es-2) | Potency (HeLa) | Potency (Hek293T [1]) | Potency (JEG-3) | Potency (OV90) | Potency (PA-1) | Potency (SKOV3) | Potency (Tov-21-G) | Potency (Tov112D)

CC(C)(Oc1ccc(-c2nc3cc(Cl)ccc3s2)cc1)C(=O)O
inactive: outcome (NIH3T3)

CNc1nc(Cc2ccccc2)nc2c1CCNC[C@@H]2C
inactive: outcome (NIH3T3) | Potency (C33A) | Potency (CAOV3) | outcome (CASKI) | Potency (Es-2) | Potency (HeLa) | Potency (Hek293T [1]) | Potency (JEG-3) | Potency (OV90) | Potency (PA-1) | Potency (SKOV3) | Potency (Tov-21-G) | Potency (Tov112D)

CC(=O)NC(Cc1ccccc1)C(=O)NC(C(=O)O)C(C)C (stereo not drawn) (Ac-Phe-Val-OH; configuration not given here)
inactive: outcome (HEK293T [2]) | Potency (C33A) | Potency (CAOV3) | Potency (Es-2) | Potency (HeLa) | Potency (Hek293T [1]) | Potency (JEG-3) | Potency (OV90) | Potency (PA-1) | Potency (SKOV3) | Potency (Tov-21-G) | Potency (Tov112D)

Cc1oc2nc3c(c(NC(=O)CN4CCCC4=O)c2c1C)CCCC3
inactive: outcome (NIH3T3) | Potency (C33A) | Potency (CAOV3) | outcome (CASKI) | Potency (Es-2) | Potency (HeLa) | Potency (Hek293T [1]) | Potency (JEG-3) | Potency (OV90) | Potency (PA-1) | Potency (SKOV3) | Potency (Tov-21-G)

CC(C)=C1C[C@@]2(C)C(=CC1=O)CC[C@@H](O)[C@@H]2C
inactive: outcome (HEK293T [2]) | Potency (C33A) | outcome (CASKI) | Potency (Es-2) | Potency (HeLa) | Potency (Hek293T [1]) | Potency (JEG-3) | Potency (OV90) | Potency (PA-1) | Potency (SKOV3) | Potency (Tov-21-G) | Potency (Tov112D)

CC1(C)CC[C@]2(C(=O)O[C@@H]3O[C@H](CO)[C@@H](O)[C@H](O)[C@H]3O)CC[C@]3(C)C(=CCC4[C@@]5(C)CC[C@H](O[C@@H]6O[C@H](C(=O)O)[C@@H](O[C@@H]7O[C@H](CO)[C@@H](O)[C@H](O)[C@H]7O)[C@H](O)[C@H]6O[C@@H]6O[C@H](CO)[C@@H](O)[C@H](O)[C@H]6O)C(C)(C)C5CC[C@]43C)C2C1 (stereo not given in full)
inactive: outcome (NIH3T3) inactive [at 9.27 µM] | activity change, negative = cytotoxicity (C33A) -1.12% [at 11.6 µM] | activity change, negative = cytotoxicity (CAOV3) 5.45% [at 11.6 µM] | activity change, negative = cytotoxicity (CASKI) 8.01% [at 11.6 µM] | activity change, negative = cytotoxicity (Es-2) -12.1% [at 11.6 µM] | activity change, negative = cytotoxicity (HeLa) 0.908% [at 11.6 µM] | activity change, negative = cytotoxicity (Hek293T [1]) 0.105% [at 11.6 µM] | activity change, negative = cytotoxicity (JEG-3) 18.6% [at 11.6 µM] | activity change, negative = cytotoxicity (OV90) 4.99% [at 11.6 µM] | activity change, negative = cytotoxicity (PA-1) 18.4% [at 11.6 µM] | activity change, negative = cytotoxicity (SKOV3) 10.3% [at 11.6 µM] | activity change, negative = cytotoxicity (Tov-21-G) -2% [at 11.6 µM] | activity change, negative = cytotoxicity (Tov112D) 6.91% [at 11.6 µM]

C[C@]1(OC(=O)/C=C\c2ccc(O)cc2)C[C@@H](O)[C@]2(O)C=CO[C@@H](O[C@@H]3O[C@H](CO)[C@@H](O)[C@H](O)[C@H]3O)C12 (stereo not given in full)
inactive: outcome (NIH3T3) inactive [at 17.4 µM] | Potency (C33A) | Potency (CAOV3) | outcome (CASKI) | Potency (Es-2) | Potency (HeLa) | Potency (Hek293T [1]) | Potency (JEG-3) | Potency (OV90) | Potency (PA-1) | Potency (SKOV3) | Potency (Tov-21-G) | Potency (Tov112D)

CC(=O)O[C@@H]1C(=O)C(C)=C(CCC(C)CC(=O)O)[C@@]2(C)CCCC(C)(C)C12 (stereo not given in full)
inactive: outcome (NIH3T3) | Potency (C33A) | Potency (CAOV3) | outcome (CASKI) | Potency (Es-2) | Potency (HeLa) | Potency (Hek293T [1]) | Potency (JEG-3) | Potency (OV90) | Potency (PA-1) | Potency (SKOV3) | Potency (Tov-21-G) | Potency (Tov112D)

CC(C)=CCC/C(C)=C/CO[C@@H]1O[C@H](CO[C@@H]2OC[C@](O)(CO)[C@H]2O)[C@@H](O)[C@H](O)[C@H]1O
inactive: outcome (NIH3T3) inactive [at 17.4 µM] | Potency (C33A) | Potency (CAOV3) | outcome (CASKI) | Potency (Es-2) | Potency (HeLa) | Potency (Hek293T [1]) | Potency (JEG-3) | Potency (OV90) | Potency (PA-1) | Potency (SKOV3) | Potency (Tov-21-G) | Potency (Tov112D)

OC[C@@]1(O)CO[C@H](OC[C@H]2O[C@@H](OC(CCCCc3ccc(O)cc3)CCc3ccc(O)cc3)[C@H](O[C@H]3OC[C@](O)(CO)[C@H]3O)[C@@H](O)[C@@H]2O)[C@@H]1O (stereo not given in full)
inactive: outcome (NIH3T3) inactive [at 17.4 µM] | Potency (C33A) | Potency (CAOV3) | outcome (CASKI) | Potency (Es-2) | Potency (HeLa) | Potency (Hek293T [1]) | Potency (JEG-3) | Potency (OV90) | Potency (PA-1) | Potency (SKOV3) | Potency (Tov-21-G) | Potency (Tov112D)

COc1ccc(C2OCC3C(c4cc(OC)c5c(c4)OCO5)OCC23)cc1OC (stereo not given)
inactive: outcome (NIH3T3) inactive [at 17.4 µM] | Potency (C33A) | Potency (CAOV3) | outcome (CASKI) | Potency (Es-2) | Potency (HeLa) | Potency (Hek293T [1]) | Potency (JEG-3) | Potency (OV90) | Potency (PA-1) | Potency (SKOV3) | Potency (Tov-21-G) | Potency (Tov112D)

COc1ccc(C2(O)c3ccccc3NC(=O)C2OC)cc1 (stereo not given)
inactive: outcome (NIH3T3) | Potency (C33A) | Potency (CAOV3) | outcome (CASKI) | Potency (Es-2) | Potency (HeLa) | Potency (Hek293T [1]) | Potency (JEG-3) | Potency (OV90) | Potency (PA-1) | Potency (SKOV3) | Potency (Tov-21-G) | Potency (Tov112D)

C=C1CCC2C(C)(C)CC(O)CC2(C)C1CCC(C)CCOC(=O)CCC(=O)O (stereo not given)
inactive: outcome (NIH3T3) inactive [at 17.4 µM] | Potency (C33A) | Potency (CAOV3) | outcome (CASKI) | Potency (Es-2) | Potency (HeLa) | Potency (Hek293T [1]) | Potency (JEG-3) | Potency (OV90) | Potency (PA-1) | Potency (SKOV3) | Potency (Tov-21-G) | Potency (Tov112D)
